Hits are enriched below; roughly 2.9% of the tested compounds scored in any of these assays.
MEKK3 PB1 HTS – raises or lowers MEK5 binding to the human MEKK3 PB1 domain. Q99759. 1.4% of 290,000 active. binding response (% of control), % at 10 µM. bead-based flow cytometry, Alexa488-MEK5 binding to MEKK3; actives lie on both sides; 0 = blocked by unlabeled MEK5, 100 = vehicle;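 active = binding response more than 3 SD above or below the average of its plate-row segment, actives on both sides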;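 note: Alexa488 bead fluorescence after subtracting the streptavidin-only scavenger bead signal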
Target sequence (Q99759 whole entry, looked up, the tested form may be a part): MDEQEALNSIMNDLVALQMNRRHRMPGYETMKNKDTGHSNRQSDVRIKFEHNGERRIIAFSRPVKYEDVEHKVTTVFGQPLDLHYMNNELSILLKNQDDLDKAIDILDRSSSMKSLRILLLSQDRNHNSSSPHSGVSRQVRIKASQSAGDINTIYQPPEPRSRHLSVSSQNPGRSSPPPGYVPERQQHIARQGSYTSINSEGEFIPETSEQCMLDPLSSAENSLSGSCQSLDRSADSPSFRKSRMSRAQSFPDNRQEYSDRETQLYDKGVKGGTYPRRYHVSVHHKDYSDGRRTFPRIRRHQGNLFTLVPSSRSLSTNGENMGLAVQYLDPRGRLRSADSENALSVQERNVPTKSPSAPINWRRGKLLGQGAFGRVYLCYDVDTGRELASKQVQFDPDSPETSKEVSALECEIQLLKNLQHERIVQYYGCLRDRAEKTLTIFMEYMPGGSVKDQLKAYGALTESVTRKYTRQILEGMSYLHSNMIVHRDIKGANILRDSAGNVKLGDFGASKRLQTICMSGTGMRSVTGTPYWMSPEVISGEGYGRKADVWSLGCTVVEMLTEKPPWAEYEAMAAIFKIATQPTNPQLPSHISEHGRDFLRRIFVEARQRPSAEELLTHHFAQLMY
CRFBP-R2 block – antagonists of CRF-binding protein/CRF-R2 receptor complex; HEK293 CRF-R2/CRF-BP, CRF-induced calcium fluorescence; inhibition, % at 11.8 µM; 0.59% of 350,000 active; AID 588475;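 active = inhibition of the ligand-induced calcium signal above about 50% at the single tested concentration, limit read from the data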
CRFR2-BP ag – agonists of human CRF-binding protein/CRF-R2 receptor complex; HEK293 CRF-R2/CRF-BP, calcium dye fluorescence (FLIPR); percent of saturating CRF peptide response; activation, % at 13.2 µM; 0.46% of 350,000 active; AID 588473;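 active = activation of at least 50%, plus an integration ratio under a set limit after plate pattern correction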
ABCB6 inh MLPCN – blocks the human ABCB6 transporter. K562-ABCB6 porphyrin accumulation, flow cytometry, 1 h; stronger effect = lower value. fluorescence ratio to DMSO, % at 10 µM. 0.19% of 360,000 active;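 active = fluorescence ratio to DMSO below 75%, the collection mean minus 3 SD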;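 note: signal is porphyrin accumulated inside mitochondria; lower ratio means ABCB6 inhibition with less porphyrin fluorescence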
MEKK2 mut-MEK5 – signal of MEK5 binding to mutant human MEKK2 PB1 domain; bead flow cytometry, Alexa488-MEK5 binding to MEKK2 mutant; percent response, % at 10 µM; 0.35% of 290,000 active; AID 1530; in the data active = percent response above about 24%, passing the limit was not always enough
MEKK2 WT-MEK5 – raises or lowers MEK5 binding to wildtype human MEKK2 PB1 domain; Q9Y2U5; bead flow cytometry, Alexa488-MEK5 binding to MEKK2 WT; actives lie on both sides; binding response (% of control), % at 10 µM; 1.1% of 290,000 active; AID 1531; in the data active = binding response below about 67% or above about 130%
MEKK2wt confirm – raises or lowers MEK5 binding to wildtype human MEKK2, retest | shares compounds with MEKK3 PB1 HTS | bead flow cytometry, Alexa488-MEK5 binding to MEKK2 WT; actives lie on both sides | binding response (% of control), % at 10 µM | 2.4% of 5,900 active | AID 1892; in the data active = binding response below about 16% or above about 210%; inactive = in between
MEKK2mut confirm – signal of MEK5 binding to mutant human MEKK2, retest. shares compounds with MEKK3 PB1 HTS. bead flow cytometry, Alexa488-MEK5 binding to MEKK2 mutant. percent response, % at 10 µM. 2% of 5,900 active. AID 1893; in the data active = percent response mostly above about 71%, no sharp cut-off; inactive = mostly below about 38%;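 note: higher means compound restores mutant binding toward wildtype level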
MEKK3 confirm – confirmation of inhibitors of MEK5 binding to human MEKK3; shares compounds with MEKK3 PB1 HTS; bead flow cytometry, Alexa488-MEK5 binding to MEKK3; stronger effect = lower value; binding response (% of control), % at 10 µM; 1.8% of 5,900 active;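 active = binding response below 72% of control, or above a set upper limit, though filed actives all read lower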
Numbers stand for hits; 0 = inactive; - = no result given; [ ] = dose if it differs, or a comment.

SMILES	MEKK3 PB1 HTS	CRFBP-R2 block	CRFR2-BP ag	ABCB6 inh MLPCN	MEKK2 mut-MEK5	MEKK2 WT-MEK5	MEKK2wt confirm	MEKK2mut confirm	MEKK3 confirm
CCC(=O)Nc1ccc(C(=O)CSc2nnc(-c3ccc(NS(C)(=O)=O)cc3)n2C)cc1OC	73[inhibitor]	0	0	0	0	0	0	0	0
COc1ccc2c(c1)nc(SCC(=O)C(C)(C)C)n2C	0	0	0	0	0	0	-	-	-
CCOC(=O)/C=C/C(=O)N1CCN(C(=O)/C=C/C(=O)OCC)CC1	0	0	0	0	0	0	-	-	-
O=C(NCc1ccccn1)c1nc(Cn2ccc([N+](=O)[O-])n2)no1	0	0	0	0	0	0	-	-	-
Nc1nc(-c2cccc(NS(=O)(=O)c3ccccc3)c2)cs1	82.0[inhibitor]	0	0	0	0	0	0	0	0
CCC(C)NC(=O)C1CCN(S(=O)(=O)N2CCCC2)CC1 (stereo not given)	1.0[inhibitor]	0	0	0	0	-3.0[inhibitor]	0	0	0
CC(=O)c1cccc(NC(=S)N2CCN(S(=O)(=O)c3ccccc3)CC2)c1	0	0	0	0	0	0	-	-	-
CCN(C[C@H]1N[C@@](CC)(C(=O)OC)[C@H]2C(=O)N(C)C(=O)[C@@H]12)S(=O)(=O)c1ccccc1	-	0	0	0	-	-	-	-	-
COc1ccccc1C(c1nnnn1Cc1ccco1)N1CCN(c2cccc(C)c2C)CC1 (stereo not given)	49[inhibitor]	0	0	0	0	0	0	0	0
C=CCn1c(SCCN2CCCC2)nc2c([nH]c3ccccc32)c1=O	50[inhibitor]	0	0	0	0	0	0	0	0
COC(=O)C1=C(C(=O)OC)[C@@H]2N(C)c3ccc(OC)cc3[C@@]23C[C@@H](C(=O)OC)N(C(=O)NC2CCCCC2)C3=N1	2.0[inhibitor]	0	0	0	0	3.0[inhibitor]	0	0	0
NC1=NC(=O)/C(=C/c2cn(CCC(=O)O)nc2-c2ccc(F)cc2)S1	129.0	0	0	0	0	0	0	0	0
Cc1cc(C)c(S(N)(=O)=O)c(C)c1N(C)S(=O)(=O)c1ccc(Cl)cc1	0	0	0	0	0	0	-	-	-
Cc1ccc(-n2nc(C)c(C(=O)Nc3cccc(C(=O)NC4CC4)c3)n2)c(C)c1	-	0	0	0	-	-	-	-	-
CCc1cccc(NC(=O)Cn2ncn3c(cc4ccccc43)c2=O)c1	0	0	0	0	0	0	-	-	-
O=C1c2ccccc2S(=O)(=O)N1CC(O)COc1ccc(Cl)cc1 (stereo not given)	0	0	0	0	0	0	-	-	-
O=C(NCCCO)c1ccc(CSc2nc3ccccc3c(=O)[nH]2)cc1	128	0	0	0	0	0	0	0	0
CC(C)(C)c1ccc(S(=O)(=O)NCC(=O)N2CCN(Cc3ccccc3)CC2)cc1	0	0	0	0	0	0	-	-	-
CCc1ccc2nc(N(CCCN(C)C)C(=O)c3ccc(C(=O)c4ccccc4)cc3)sc2c1	0	0	0	0	32.0	186.0	0	0	0
CCOc1ccccc1N1CCN(c2nc3ccccc3nc2C(C#N)C(=O)OC(C)C)CC1 (stereo not given)	-	0	0	0	-	-	-	-	-
O=[N+]([O-])c1cccc(-n2nnnc2CN2CCCC2)c1	0	0	0	0	0	0	-	-	-
Cc1ccc(S(=O)(=O)Nc2ccc(C(=O)N3CCN(c4ccccc4O)CC3)cc2)cc1[N+](=O)[O-]	-	0	0	0	-	-	-	-	-
O=C(CSc1nc2ccccc2c(=O)n1-c1ccc(OC(F)F)cc1)NCc1cccs1	138	0	0	0	0	0	0	0	0
CC12CCC(=O)N1C(C(=O)NCc1ccccc1F)CS2 (stereo not given)	-	0	0	0	-	-	-	-	-
O=C(Cn1c(-c2cscn2)nc2ccccc21)Nc1ccc2ccccc2c1	0	0	0	0	0	0	-	-	-
SMILES	MEKK3 PB1 HTS	CRFBP-R2 block	CRFR2-BP ag	ABCB6 inh MLPCN	MEKK2 mut-MEK5	MEKK2 WT-MEK5	MEKK2wt confirm	MEKK2mut confirm	MEKK3 confirm
COc1ccc(C(=O)NN/C(C)=C/C(=O)C(F)(F)C(F)(F)C(F)(F)F)cc1	130.0	0	0	0	0	0	0	0	0
CCCCCCn1cc(CN2CC(N3CCCCC3)CS2(=O)=O)nn1 (stereo not given)	-	-	-	0	-	-	-	-	-
CCCN1CCC(=O)N([C@H](CSc2ccc(OC)cc2)c2ccccc2)CC1	129.0	0	0	0	0	165.0	0	0	0
CCOc1ccccc1N(CC(=O)NC1CCCCC1)S(C)(=O)=O	74[inhibitor]	0	0	0	0	0	0	0	0
CC(=O)c1c(C)[nH]c(C(=O)Nc2ccc(Cl)c(S(=O)(=O)N(C)C)c2)c1C	0	0	0	0	0	0	-	-	-
CCOC(=O)c1cccc(N/C=C/C(=O)c2ccc(OC)c(OC)c2)c1	0	0	0	0	0	0	-	-	-
Cc1cccc(NC(=O)COC(=O)c2cc(C)oc2C)c1	129.0	0	0	0	0	0	0	0	0
CCc1ccc2nc(N(CCCN(C)C)C(=O)c3ccc(S(=O)(=O)N4CCCC4)cc3)sc2c1	0	0	0	0	0	135.0	0	0	0
CCOC(=O)C1CCN(C(=O)CSc2ccc(Cl)cc2)CC1	129.0	0	0	0	0	0	0	0	0
COc1cc(CNCCO)cc(Br)c1OCc1ccccc1Cl	-	0	0	0	-	-	-	-	-
CCOC(=O)C1CCN(C(=O)c2c(-c3c(F)cccc3Cl)noc2C)CC1	127.0	0	0	0	0	0	0	0	0
CCOc1ccccc1/C=C/c1onc(C)c1S(=O)(=O)N1CCC(C(=O)NC(C)(C)C)CC1	0	0	0	0	0	0	-	-	-
CCC(=O)Nc1ccc2c(c1)Cc1cc(NC(=O)CC)ccc1-2	0	0	0	0	0	0	-	-	-
C[C@@H]1CCCCO[C@H](CN(C)Cc2ccc(C(=O)O)cc2)[C@@H](C)CN([C@H](C)CO)C(=O)c2cc(NC(=O)CCC(F)(F)F)ccc2O1	-	0	0	0	-	-	-	-	-
CCC(=O)Nc1ccc(-c2nnc(SCC(=O)N3CCCCC3)n2C)cc1	2.0[inhibitor]	0	0	0	0	1.0[inhibitor]	0	0	0
C[C@@H]1CC2=C(C(=O)OC(C)(C)O2)[C@H](c2ccc(F)cc2)O1	-	-	-	0	-	-	-	-	-
Cc1cccc(NC(=O)CSc2ccc(-c3ccco3)nn2)c1	129.0	0	0	0	0	0	0	0	0
CCN(C(=O)C1CCCN(c2ncnc3c2nc2n3CCCCC2)C1)c1cccc(Cl)c1 (stereo not given)	0	0	0	0	0	0	-	-	-
COc1ccc(NC(=O)c2ccc(N3C(=O)C4CC=C(C)CC4C3=O)cc2)c(OC)c1 (stereo not given)	0	0	0	0	0	0	-	-	-
O=C(CCSCCc1ccncc1)NCCCN1CCOCC1	0	0	0	0	0	0	-	-	-
